NPR1 antag – blocks ANP-stimulated signaling of human Npr1 receptor. HEK293 hNpr1 GloSensor cGMP, ANP-stimulated luminescence. Potency, µM (highest dose often 46.3 µM), without a hit: at the highest dose activity change, negative = inhibition, most hits filed as inhibitors. 1.6% of 76,000 active. P16066; calls by dose curve; also: % is scaled to controls: 0 for no effect and ±100 for the full control effect; nearly all actives have a fitted effect of over 60% in size
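Compound pre-incubated 30 min at room temperature on GloSensor-loaded HEK293 cells stably carrying hNpr1 and the pGS-40F cGMP biosensor. Stimulation uses hNppA at 0.1 nM final; luminescence is taken at baseline and 20 min post-agonist.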
HEK cytotox – kills HEK 293 cells. HEK 293 viability, ATP luminescence (CellTiter-Glo), 48-72 h. Potency, µM (series often up to 115 µM), for the others: top-dose activity change, negative = cytotoxicity, actives largely listed as inhibitors. 6.6% of 94,000 active. AID 1345083; also: % is scaled to controls: 0 for no effect and ±100 for the full control effect; nearly all actives have a fitted effect of over 60% in size
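250 HEK 293 cells/well; compound by pintool; incubated 48 or 72 hr at 37 degree Celsius; CellTiter-Glo added, 10 min RT, luminescence imaged.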
FLuc inh-1 – inhibitors of firefly (Photinus pyralis) luciferase; purified P. pyralis luciferase, luminescence, biochemical; AID 1347043; Potency, µM (top dose mostly 115 µM), usual class: inhibitors; 2.5% of 76,000 active; also: % is scaled to controls: 0 for no effect and ±100 for the full control effect; nearly all actives have a fitted effect of over 65% in size
Target sequence (P08659 whole entry, looked up): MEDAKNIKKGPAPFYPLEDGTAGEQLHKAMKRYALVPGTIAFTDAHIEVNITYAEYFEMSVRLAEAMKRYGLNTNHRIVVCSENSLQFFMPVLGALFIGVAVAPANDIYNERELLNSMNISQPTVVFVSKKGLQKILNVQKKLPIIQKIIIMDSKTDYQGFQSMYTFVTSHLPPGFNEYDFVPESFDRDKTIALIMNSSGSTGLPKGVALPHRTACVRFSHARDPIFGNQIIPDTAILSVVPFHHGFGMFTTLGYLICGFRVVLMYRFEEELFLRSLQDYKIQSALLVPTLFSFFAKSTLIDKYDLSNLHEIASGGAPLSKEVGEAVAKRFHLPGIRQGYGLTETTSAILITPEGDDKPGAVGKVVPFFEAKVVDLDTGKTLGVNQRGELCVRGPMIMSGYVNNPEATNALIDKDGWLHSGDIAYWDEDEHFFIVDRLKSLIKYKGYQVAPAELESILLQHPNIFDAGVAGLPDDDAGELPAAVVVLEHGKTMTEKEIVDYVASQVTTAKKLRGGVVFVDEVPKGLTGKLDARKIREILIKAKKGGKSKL
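FLuc 10nM, D-luciferin 10uM, ATP 10uM, Mg acetate 10mM, Tris acetate pH 7.5, Tween/BSA; cpd qHTS; enzyme added last; CCD luminescence.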
GPT2 inh – GPT2 alanine aminotransferase inhibition | Q8TD30 | Potency, µM (series often up to 57.7 µM), for inactives: at the top dose activity change, negative = inhibition, actives largely listed as inhibitors | 0.25% of 100,000 active | Recombinant GPT2, coupled pyruvate oxidase/HRP Amplex Red fluorescence; also: % is scaled to controls: 0 for no effect and ±100 for the full control effect; nearly all actives have a fitted effect of over 60% in size
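Fluorescence read-out: pyruvate from GPT2 turnover coupled to pyruvate oxidase, HRP and Amplex Red (0.2mM ThPP, 0.2U/mL PO and HRP, 50uM Amplex final). Substrates 250uM a-KG, 2mM L-alanine; enzyme 10ng/uL; 30 min RT.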
3T3 cytotox – cytotoxic compounds in NIH 3T3 cells; NIH 3T3 viability, CellTiter-Glo ATP luminescence, 48-72 h; Potency, µM (titrated, usually from 96.7 µM), without a hit: at the top dose activity change, negative = cytotoxicity, actives largely listed as inhibitors; 4.3% of 94,000 active; also: % is scaled to controls: 0 for no effect and ±100 for the full control effect; nearly all actives have a fitted effect of over 55% in size
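Luminescent ATP readout (CellTiter-Glo, 10 min RT) after 48 or 72 hr compound exposure of NIH 3T3 cells seeded at 400 cells/well in 1536-well format; quantitative HTS.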
FLuc SDR no ATP – binders stabilizing firefly luciferase, without ATP; AID 1963318; Purified FLuc-C-HiBiT, Nano-Glo HiBiT luminescence, no ATP; Potency, µM (doses to about 32.7 µM), without a hit: at the top dose activation (signal gain), actives largely listed as activators; shares compounds with FLuc inh-1; 7.8% of 1,300 active; also: nearly all actives have a fitted effect of over 55% in size
FLuc SDR ATP – stabilizes firefly luciferase with ATP present | purified FLuc-C-HiBiT + ATP, HiBiT complementation luminescence | Potency, µM (highest dose often 32.7 µM), inactives show at the top dose activation (gain of signal), usual class: activators | 8.7% of 1,300 active | shares compounds with FLuc inh-1;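 also: signal reports ligand binding via conformational change of the enzyme rather than luciferase catalysis; % of control where 0% means no effect; nearly all actives have a fitted effect of over 55% in size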
FLuc inh-2 – blocks firefly luciferase enzymatic activity; shares compounds with FLuc inh-1; purified FLuc-C-HiBiT enzyme, luciferin luminescence; Potency, µM (series often up to 32.7 µM), for the others: at the top dose activity change, negative = inhibition, actives largely listed as inhibitors; 42% of 1,300 active; AID 1963320; also: % is scaled to controls: 0 for no effect and ±100 for the full control effect; nearly all actives have a fitted effect of over 70% in size
The depositor's hits bear a star; i = inactive; u = inconclusive; x = no result given; [ ] = remark or other dose. Sampled rows, rich in hits. Any-hit rate of the full collection: about 10%. Unless noted, calls follow the shape of the dose curve; as a rule, active = well fitted curve in the direction sought with a large enough effect; inconclusive = small, poorly fitted or top-dose-only effect, or another doubt; inactive = no such curve, though single readings can be large; an effect the other way counts as inactive or inconclusive. Potency is read from the fitted curve at half-maximal effect.

SMILES | NPR1 antag | HEK cytotox | FLuc inh-1 | GPT2 inh | 3T3 cytotox | FLuc SDR no ATP | FLuc SDR ATP | FLuc inh-2
O=C(Cc1ccc(F)cc1)N1CCC(c2n[nH]c(=O)n2-c2ccccc2)CC1 | 3% | 10% | i | 1% | -28% | x | x | x
O=C(C1CCCC1)N1CC2(CCN(C3CCCCC3)CC2)Cc2ccccc21 | x | u | x | -4% | u | x | x | x
CC(C)(C)n1cc(-c2cc(C(=O)N3C[C@H]4CC[C@H]3C4)c3ccccc3n2)cn1 | -10% | u | 2.8µM* | 0%[11.5 µM] | u | u | u | 7µM*
COc1ccc(-c2nc3ccccc3s2)cc1NC(=O)c1cccc([N+](=O)[O-])c1C | x | x | x | x | x | 15% | 14% | 6.2µM*
O=C(NCCc1ccccc1F)c1nc2sccn2c1Br | u | u | 1.6µM* | i | u | 24% | u | 7µM*
Cc1ccc(-c2cc3c(=O)n(CCNC(=O)c4ccco4)ccn3n2)c(C)c1 | -12% | u | 8.9µM* | i | u | 22% | 15% | u
COc1cccc(-c2ncc3c(n2)OCCN(Cc2ccc(F)cc2F)C3=O)c1 | u | u | 13µM* | -3%[88.5 µM] | u | 13%[49.3 µM] | 10%[49.3 µM] | u
O=C(c1ccccc1F)N1CCn2c(nnc2-c2ccccc2)C1 | 0%[70.6 µM] | -16%[172 µM] | i | 4%[88.5 µM] | -22%[138 µM] | x | x | x
CCCC(=O)N1CCN(c2nc3ccc(F)cc3s2)CC1 | x | x | x | x | x | 25% | u | 11µM*
Cc1nnnn1CCCN1C[C@H](NC(=O)CC2CCC2)[C@@H](C(C)C)C1 | -1% | -10% | i | i | -10% | x | x | x
O=C(O)c1cccc(-c2noc(-c3ccc(Cl)cc3)n2)c1 | x | x | x | x | x | 2.8µM* | 0.005µM* | 0.0022µM*
Cc1cc(F)ccc1NC(=O)c1csc2c1CCC(C)C2 (stereo not given) | x | x | x | x | x | 26% | 20% | u
CSCc1nc(-c2ccncc2)nn1Cc1ccc2c(c1)OCO2 | 11µM* | u | 4.5µM* | -13% | u | 10% | 19% | -13%
CCc1nc(-c2c3n(c(=O)n(Cc4ccc(C)cc4C)c2=O)CCCC3)no1 | 1% | -3% | i | i | -25% | x | x | x
Cn1cc(-c2ccc(Cl)cc2)cc1C(=O)O | -4% | u | u | i | u | 10% | 10% | -15%
COc1ccccc1CNC(=O)c1ccc2nc(N3CCCCC3)sc2c1 | x | x | x | x | x | 15% | 12% | -14%
COc1ccc(Nc2ccnc(N3CCC(NC(=O)c4ccc(C(F)(F)F)cc4)CC3)n2)cc1 | x | u | x | -10% | u | x | x | x
CNC(=O)N1CCC(C2CCN(Cc3ccncc3F)C2)CC1 (stereo not given) | 4% | -9% | i | 4% | -4% | x | x | x
O=C(Nc1ccc(F)c(F)c1)C1CCN(C(=O)c2ncn3c2COC(c2ccc(F)cc2)C3)CC1 (stereo not given) | -14% | u | 14µM* | -6% | -9% | 12% | u | u
Cc1ccc(C2Cn3nnc(C(=O)N4CCC(C(=O)Nc5ccccc5)CC4)c3CO2)cc1 (stereo not given) | -3% | 12% | 13µM* | i | 5% | 13% | u | u
C=CCNC(=O)N[C@H]1[C@H](O)[C@@H](N2CCN(C)CC2)[C@@H]2OC[C@H]1O2 | 6%[70.6 µM] | -7%[172 µM] | i | -14%[88.5 µM] | -19%[174 µM] | x | x | x
COc1cccc(CC(=O)Nc2ccc(-c3nc4ccccc4s3)cc2)c1 | x | x | x | x | x | 24% | 19% | u
Oc1cc(-c2nc3ccccc3s2)cc2c1OCCN(Cc1ncccn1)C2 | 3% | u | u | i | -37% | 13% | 11% | -15%
O=C(Nc1ccccc1)c1nc2c(o1)CCN(Cc1ccc(F)cc1)CC2 | 18µM* | u | 8.9µM* | 0%[88.5 µM] | u | 20%[49.3 µM] | 17%[49.3 µM] | u
CCn1ccnc1C1CCN(c2nc3ccccc3s2)CC1 | u | u | 3.2µM* | -2% | -1% | 22% | 16% | u
SMILES | NPR1 antag | HEK cytotox | FLuc inh-1 | GPT2 inh | 3T3 cytotox | FLuc SDR no ATP | FLuc SDR ATP | FLuc inh-2
COCC(=O)N1CCN(C(=O)c2nc3cccnc3n(Cc3ccccc3)c2=O)CC1 | x | i | x | i | i | x | x | x
CC(C)(C)CC(=O)N1CC[C@H]2COC(=O)N2c2cc(F)ccc2C1 | -2%[70.6 µM] | 2%[172 µM] | i | 2%[88.5 µM] | 1%[174 µM] | x | x | x
Cc1ccc(C2Cn3nnc(C(=O)N4CCC(C(=O)NCc5ccccn5)CC4)c3CO2)cc1 (stereo not given) | -4% | -4% | 11µM* | i | i | 11% | u | u
O=C(Nc1ccccc1)C1CC(c2ccccc2)CN(C(=O)NCc2ccccc2)C1 (stereo not given) | -12% | u | i | i | u | x | x | x
CCSc1ccc(C(=O)Nc2ccc(-c3nc4ccc(C)cc4s3)cc2)cc1 | x | x | x | x | x | 14% | 8% | -5%
CCOc1cccc(CNC(=O)C2CCN(C(=O)c3ncn4c3COC(c3ccccc3)C4)CC2)c1 (stereo not given) | -12% | 13% | 14µM* | 5% | -2% | 16% | u | u
Cc1ccc2nc(C(=O)N3CCCC3c3cc(C(C)C)on3)cn2c1 (stereo not given) | 0% | -9% | 10µM* | -15% | -13% | 27% | 15% | u
CCC(C(=O)NCCn1ccn2nc(-c3ccc(OC)cc3)cc2c1=O)c1ccccc1 (stereo not given) | -17% | u | 8.9µM* | -2% | u | 25% | 14% | u
COc1ccc(CC(=O)Nc2ccc(-c3nc4ccccc4s3)cc2Cl)cc1 | x | x | x | x | x | 16% | 13% | -11%
COc1cccc(-c2nc3cc4c(cc3cc2CN2CCOCC2)OCO4)c1OC | 4% | u | i | 0% | -12% | x | x | x
CC(C)CN(C1CCOCC1)C1CN(C(=O)Nc2ccccc2)C1 | x | -1% | x | 2% | -23% | x | x | x
CCOC(=O)c1cc(-c2ccccc2)nn1Cc1ccccc1 | x | x | x | x | x | 15% | 12% | -6%
Cc1ccc(CNC(=O)N2CCCN(C(=O)C3CC3)C(c3ccccc3)CC(=O)NCC2)cc1 (stereo not given) | 1% | -5% | i | i | -23% | x | x | x
Cc1ccc(NC(=O)C2CCc3nnc(CN[S+](C)(=O)[O-])n32)cc1 (stereo not given) | x | 4% | x | i | -26% | x | x | x

Source: PubChem BioAssay
